About 8,800 targets were measured; listed, in parts, are those with a hit and a random draw of the rest. About 0.5% of all pairs of compound and target were hits.
The targets below were run with C1=CC=C(C=C1)[C@H](COC2=CC3=C(C=C2)NC(=O)N3)NC(=O)C4=CC=CN(C4=O)CC5=CC(=C(C=C5)F)F (assay: log2 fold change, soluble protein after heating vs DMSO (PISA); higher = thermal stabilisation; K562 lysate, 10 uM; active = over 0.2 and 3.5 SD of the protein, either way, in both replicates (recomputed)).
Outline: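 Thermal stability, expressed as log-two fold change relative to solvent controls, is given from duplicates. Crude K562 extract in PBS pH 7.4 with 1 mM MgCl2, at 1 mg/mL protein, was treated with 10 μM compound for 30 min and heated in aliquots for 3 min across 48°C-58°C. After pooling, adjustment to 0.5% NP-40 at 4°C and centrifugation at 21,000xg for 90 min, supernatant protein was measured by TMTpro 16plex LC-MS/MS with channel sums equalised.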
Sequence of UniProt Q9UJA2 (Q9UJA2 whole entry, looked up): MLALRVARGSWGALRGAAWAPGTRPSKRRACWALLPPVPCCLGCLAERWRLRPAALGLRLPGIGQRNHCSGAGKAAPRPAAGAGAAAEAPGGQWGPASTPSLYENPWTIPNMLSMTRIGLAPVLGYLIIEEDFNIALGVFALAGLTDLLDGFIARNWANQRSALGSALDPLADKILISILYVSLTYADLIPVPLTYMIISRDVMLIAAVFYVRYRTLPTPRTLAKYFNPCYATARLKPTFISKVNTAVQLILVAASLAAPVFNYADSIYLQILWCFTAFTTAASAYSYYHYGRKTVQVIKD
Sequence of UniProt Q08345 (Q08345 whole entry, looked up): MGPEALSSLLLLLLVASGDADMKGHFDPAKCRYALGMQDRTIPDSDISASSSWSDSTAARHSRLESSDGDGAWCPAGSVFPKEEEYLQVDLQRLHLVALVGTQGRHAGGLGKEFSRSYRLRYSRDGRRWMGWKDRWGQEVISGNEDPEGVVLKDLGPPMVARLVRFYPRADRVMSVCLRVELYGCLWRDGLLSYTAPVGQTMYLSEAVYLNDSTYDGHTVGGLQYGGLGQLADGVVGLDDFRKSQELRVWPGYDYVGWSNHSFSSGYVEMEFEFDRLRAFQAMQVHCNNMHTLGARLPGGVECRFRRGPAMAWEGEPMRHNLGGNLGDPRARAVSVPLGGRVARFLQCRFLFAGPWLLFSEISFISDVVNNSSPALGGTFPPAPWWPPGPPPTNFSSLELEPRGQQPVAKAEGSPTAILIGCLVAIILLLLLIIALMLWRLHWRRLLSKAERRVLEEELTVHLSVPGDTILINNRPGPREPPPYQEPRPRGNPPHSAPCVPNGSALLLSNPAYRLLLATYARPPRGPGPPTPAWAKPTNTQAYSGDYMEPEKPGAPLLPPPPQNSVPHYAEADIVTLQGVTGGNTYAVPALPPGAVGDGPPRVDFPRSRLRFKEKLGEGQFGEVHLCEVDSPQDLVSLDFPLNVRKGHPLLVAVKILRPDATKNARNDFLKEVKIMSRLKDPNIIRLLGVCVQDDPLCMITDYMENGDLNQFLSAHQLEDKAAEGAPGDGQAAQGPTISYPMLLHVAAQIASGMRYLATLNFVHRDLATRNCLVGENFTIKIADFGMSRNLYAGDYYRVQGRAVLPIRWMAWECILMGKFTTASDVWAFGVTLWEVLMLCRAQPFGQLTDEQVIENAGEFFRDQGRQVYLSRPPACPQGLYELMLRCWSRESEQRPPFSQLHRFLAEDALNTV
Sequence of UniProt Q6UX07 (Q6UX07 whole entry, looked up): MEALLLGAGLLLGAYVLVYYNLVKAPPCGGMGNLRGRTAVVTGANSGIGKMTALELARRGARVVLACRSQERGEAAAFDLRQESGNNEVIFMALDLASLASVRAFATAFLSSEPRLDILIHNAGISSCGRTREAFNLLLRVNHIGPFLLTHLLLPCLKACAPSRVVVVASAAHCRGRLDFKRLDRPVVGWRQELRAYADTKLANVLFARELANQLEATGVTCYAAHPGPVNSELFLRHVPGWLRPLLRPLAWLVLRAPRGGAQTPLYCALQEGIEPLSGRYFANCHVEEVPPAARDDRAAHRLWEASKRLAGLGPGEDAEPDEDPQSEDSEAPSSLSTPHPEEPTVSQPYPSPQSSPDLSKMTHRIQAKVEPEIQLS
Sequence of UniProt O75122 (O75122 whole entry, looked up): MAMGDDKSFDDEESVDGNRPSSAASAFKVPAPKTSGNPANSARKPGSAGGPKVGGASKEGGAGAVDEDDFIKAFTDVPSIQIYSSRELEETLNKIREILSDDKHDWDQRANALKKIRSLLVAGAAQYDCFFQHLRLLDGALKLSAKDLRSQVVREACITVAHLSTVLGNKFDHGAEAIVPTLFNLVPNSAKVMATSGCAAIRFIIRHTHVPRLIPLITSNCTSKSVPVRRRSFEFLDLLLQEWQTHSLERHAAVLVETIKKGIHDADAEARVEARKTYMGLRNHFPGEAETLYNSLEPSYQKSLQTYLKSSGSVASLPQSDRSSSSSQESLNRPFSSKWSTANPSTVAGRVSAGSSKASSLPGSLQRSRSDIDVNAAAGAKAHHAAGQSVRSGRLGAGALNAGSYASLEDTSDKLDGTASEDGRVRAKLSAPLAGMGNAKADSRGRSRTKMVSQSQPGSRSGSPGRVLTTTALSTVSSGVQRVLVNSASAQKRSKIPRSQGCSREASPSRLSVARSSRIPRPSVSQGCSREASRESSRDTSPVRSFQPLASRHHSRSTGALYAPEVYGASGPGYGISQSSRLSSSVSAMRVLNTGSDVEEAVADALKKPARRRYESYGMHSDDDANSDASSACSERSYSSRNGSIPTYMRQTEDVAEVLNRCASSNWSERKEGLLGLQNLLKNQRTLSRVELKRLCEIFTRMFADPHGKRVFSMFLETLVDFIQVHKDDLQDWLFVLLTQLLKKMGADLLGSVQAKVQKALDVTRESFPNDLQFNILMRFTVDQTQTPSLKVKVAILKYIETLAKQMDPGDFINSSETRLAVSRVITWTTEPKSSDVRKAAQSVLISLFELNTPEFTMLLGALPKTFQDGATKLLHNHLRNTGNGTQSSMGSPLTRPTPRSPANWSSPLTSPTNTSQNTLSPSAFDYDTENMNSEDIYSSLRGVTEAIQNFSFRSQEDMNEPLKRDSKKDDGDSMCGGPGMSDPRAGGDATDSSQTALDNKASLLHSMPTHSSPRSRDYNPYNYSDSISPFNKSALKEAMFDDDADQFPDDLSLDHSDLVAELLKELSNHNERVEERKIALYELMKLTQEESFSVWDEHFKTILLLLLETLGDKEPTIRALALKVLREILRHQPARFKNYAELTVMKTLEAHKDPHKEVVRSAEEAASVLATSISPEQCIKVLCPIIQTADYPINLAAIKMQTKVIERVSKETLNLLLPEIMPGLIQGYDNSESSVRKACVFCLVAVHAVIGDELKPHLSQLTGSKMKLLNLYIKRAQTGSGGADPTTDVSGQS
Sequence of UniProt Q6ZWL3 (Q6ZWL3 whole entry, looked up): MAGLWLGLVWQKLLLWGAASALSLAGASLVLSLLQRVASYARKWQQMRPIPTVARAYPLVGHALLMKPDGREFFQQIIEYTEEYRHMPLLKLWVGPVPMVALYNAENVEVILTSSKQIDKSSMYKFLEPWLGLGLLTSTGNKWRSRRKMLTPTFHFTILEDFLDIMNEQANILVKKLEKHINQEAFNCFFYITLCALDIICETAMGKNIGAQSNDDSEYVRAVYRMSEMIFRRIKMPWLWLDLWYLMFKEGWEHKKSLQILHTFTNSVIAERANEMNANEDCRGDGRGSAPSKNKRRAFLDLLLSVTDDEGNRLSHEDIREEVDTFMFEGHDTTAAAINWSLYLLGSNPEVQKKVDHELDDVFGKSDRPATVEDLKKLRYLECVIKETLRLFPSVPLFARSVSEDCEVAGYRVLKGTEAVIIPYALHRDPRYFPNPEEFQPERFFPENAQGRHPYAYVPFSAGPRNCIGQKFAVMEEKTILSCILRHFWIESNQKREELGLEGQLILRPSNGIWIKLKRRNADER
Sequence of UniProt P30622 (P30622 whole entry, looked up): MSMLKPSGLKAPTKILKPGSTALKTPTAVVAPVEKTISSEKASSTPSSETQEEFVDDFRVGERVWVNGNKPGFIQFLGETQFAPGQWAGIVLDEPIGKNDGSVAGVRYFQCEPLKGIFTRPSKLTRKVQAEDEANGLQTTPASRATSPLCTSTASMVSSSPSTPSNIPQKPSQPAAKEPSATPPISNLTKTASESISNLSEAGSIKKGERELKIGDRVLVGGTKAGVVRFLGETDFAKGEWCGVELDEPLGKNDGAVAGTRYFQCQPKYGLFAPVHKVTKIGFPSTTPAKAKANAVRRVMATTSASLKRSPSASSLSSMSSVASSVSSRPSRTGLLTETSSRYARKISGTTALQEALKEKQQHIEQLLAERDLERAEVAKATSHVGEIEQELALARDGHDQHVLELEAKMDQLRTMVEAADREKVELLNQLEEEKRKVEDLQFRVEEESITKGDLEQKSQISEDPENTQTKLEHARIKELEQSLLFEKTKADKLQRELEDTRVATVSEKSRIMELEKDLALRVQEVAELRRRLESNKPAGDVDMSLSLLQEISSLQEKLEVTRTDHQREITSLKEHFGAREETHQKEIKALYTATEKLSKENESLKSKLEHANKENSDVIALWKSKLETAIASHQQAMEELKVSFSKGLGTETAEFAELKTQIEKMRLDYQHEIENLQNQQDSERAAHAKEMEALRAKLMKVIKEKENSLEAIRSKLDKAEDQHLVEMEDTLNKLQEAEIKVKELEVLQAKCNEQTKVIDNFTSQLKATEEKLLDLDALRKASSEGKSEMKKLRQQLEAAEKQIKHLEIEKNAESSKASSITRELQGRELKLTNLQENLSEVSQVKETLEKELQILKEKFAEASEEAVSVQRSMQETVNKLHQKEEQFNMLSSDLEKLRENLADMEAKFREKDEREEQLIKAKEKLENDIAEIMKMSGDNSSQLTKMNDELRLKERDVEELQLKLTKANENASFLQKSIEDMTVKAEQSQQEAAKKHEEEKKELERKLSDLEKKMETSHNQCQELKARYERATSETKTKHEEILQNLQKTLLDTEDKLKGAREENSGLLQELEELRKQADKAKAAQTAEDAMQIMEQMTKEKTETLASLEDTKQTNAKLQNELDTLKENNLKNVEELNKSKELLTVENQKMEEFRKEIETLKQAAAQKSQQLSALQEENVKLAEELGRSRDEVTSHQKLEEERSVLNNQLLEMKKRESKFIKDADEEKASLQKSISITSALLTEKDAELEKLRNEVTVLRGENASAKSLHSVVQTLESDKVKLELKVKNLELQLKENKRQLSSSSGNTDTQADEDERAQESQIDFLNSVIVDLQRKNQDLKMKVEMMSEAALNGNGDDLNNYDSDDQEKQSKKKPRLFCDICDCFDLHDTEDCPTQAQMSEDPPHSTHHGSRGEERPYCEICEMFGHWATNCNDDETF
Sequence of UniProt Q16527 (Q16527 whole entry, looked up): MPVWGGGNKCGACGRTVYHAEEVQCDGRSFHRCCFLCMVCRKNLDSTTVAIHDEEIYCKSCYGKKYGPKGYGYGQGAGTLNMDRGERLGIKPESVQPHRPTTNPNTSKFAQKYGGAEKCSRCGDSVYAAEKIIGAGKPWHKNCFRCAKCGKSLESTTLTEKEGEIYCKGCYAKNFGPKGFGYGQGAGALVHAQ
For CRLS1 (UniProt Q9UJA2), the log2 fold change was -0.349 (inactive).
In the case of CNTN4 (UniProt Q8IWV2), the log2 fold change is reported as 0.046 (inactive).
CSRP2 (UniProt Q16527) was tested, and the log2 fold change was -0.031 (inactive).
In the case of CYP4V2 (UniProt Q6ZWL3), the log2 fold change is reported as -0.119 (inactive).
In the case of CSDE1 isoform 3 (UniProt O75534), the log2 fold change is reported as -0.18 (inactive).
In the case of COL6A3 (UniProt P12111), the log2 fold change is reported as -0.008 (inactive).
DHRS13 (UniProt Q6UX07) was tested, and the log2 fold change was -0.13 (inactive).
For CHMP4A (UniProt H0YIN6), the log2 fold change was 0.032 (inactive).
In the case of CLASP2 (UniProt O75122), the log2 fold change is reported as 0.16 (inactive).
DDR1 isoform 5 (UniProt Q08345) was tested, and the log2 fold change was -0.1 (inactive).
For DLGAP5 isoform 3 (UniProt Q15398), the log2 fold change was -0.167 (inactive).
For DONSON (UniProt Q9NYP3), the log2 fold change was -0.043 (inactive).
For CLIP1 isoform 2 (UniProt P30622), the log2 fold change was 0.11 (inactive).

Reference: the supplement of paper PMC10849652
